Active and inactive are the calls of the source. Calls come from the whole dose curve.
Target: Thyroid hormone receptor beta (Homo sapiens) (UniProt P10828)
Test: Secondary Confirmation Assay for Inhibitors of the Interaction of Thyroid Hormone Receptor and Steroid Receptor Coregulator 2, Texas Red Fluoroprobe
Settings: TRb LBD / Texas Red SRC2 peptide fluorescence polarization
Text: NIH Molecular Libraries Probe Production Network [MLPCN] NIH Chemical Genomics Center [NCGC] MLPCN Grant: DK058080 Assay Provider: R. Kip Guy, St. Jude Children's Research Hospital NCGC Assay Overview: Thyroid receptor (TR) regulates many homeostatic processes including basal metabolism, cardiovascular function, body weight, and lipid trafficking. TR modulators are potential therapeutics for obesity and hyperlipidemias but current thyroid analogs have undesirable side effects, particularly cardiac stimulation. To identify inhibitors that specifically prevent the interaction of TR with the steroid receptor coregulator 2 (SRC2), a fluorescence polarization assay was screened (Arnold et al., 2006). This assay detects the interaction of the ligand-binding domain of human TRb with a Texas Red labeled SRC2 peptide, corresponding to a 20 amino acid region of the nuclear receptor interaction domain. Small molecule inhibitors that block the interaction of TR and SRC2 are detected by a decrease in fluorescence polarization.
NCGC Assay Protocol Summary: Twenty uL/well 0.6 uM TRb and 20 nM Texas Red labeled SRC2-2 in protein buffer (20mM Tris hydrochloride, pH 7.4, 100mM NaCl, 10% glycerol, 1mM EDTA, 0.01% NP-40, 1mM DTT, 1uM T3 and 4% DMSO) was dispensed into black solid 384-well plates (Costar 3710) using a Biomek FX (Beckman Coulter) liquid handling system. Following transfer of 260 nL compound (ranging from 7 nM to 130 uM), the plates were incubated 3 hr at ambient temperature. The plates were read by an Envision (Perkin Elmer) to detect fluorescence polarization of SRC2 Texas Red (555 nm excitation and 632 nm emission). Arnold, L. A.; Estebanez-Perpina, E.; Togashi, M.; Shelat, A.; Ocasio, C. A.; McReynolds, A. C.; Nguyen, P.; Baxter, J. D.; Fletterick, R. J.; Webb, P.; Guy, R. K. A high-throughput screening method to identify small molecule inhibitors of thyroid hormone receptor coactivator binding. Sci STKE 2006, p 13.

Sequence of Thyroid hormone receptor beta (Homo sapiens) (P10828 whole entry, looked up): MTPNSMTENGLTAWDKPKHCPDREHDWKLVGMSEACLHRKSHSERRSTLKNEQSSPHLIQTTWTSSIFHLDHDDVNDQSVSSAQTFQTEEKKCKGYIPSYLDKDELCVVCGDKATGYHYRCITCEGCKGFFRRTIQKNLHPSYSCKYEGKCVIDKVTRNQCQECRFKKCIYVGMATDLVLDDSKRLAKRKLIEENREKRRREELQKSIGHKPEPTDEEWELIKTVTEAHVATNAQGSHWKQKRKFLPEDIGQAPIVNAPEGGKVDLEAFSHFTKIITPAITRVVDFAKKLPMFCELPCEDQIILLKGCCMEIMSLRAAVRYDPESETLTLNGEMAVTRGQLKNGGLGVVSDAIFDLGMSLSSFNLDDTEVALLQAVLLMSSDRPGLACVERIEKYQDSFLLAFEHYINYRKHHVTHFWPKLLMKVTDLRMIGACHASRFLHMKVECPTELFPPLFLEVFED

SMILES	Potency	outcome
CC1CCN(C(=O)C(C)OC(=O)c2ccc(S(C)(=O)=O)c([N+](=O)[O-])c2)CC1 (stereo not given)	6.4 µM (active)	
CC(=O)N1CCN(C(=O)COC(=O)c2ccc([S+](C)(=O)[O-])c([N+](=O)[O-])c2)CC1		inactive
COc1cccc(CNC(=O)COC(=O)c2ccc(S(C)(=O)=O)c([N+](=O)[O-])c2)c1	64.6 µM (active)	
CS(=O)(=O)c1ccc(C(=O)OCC(=O)N2CCCc3ccccc32)cc1[N+](=O)[O-]	2.3 µM (active)	
CN1CCN(C(=O)COC(=O)c2ccc(S(C)(=O)=O)c([N+](=O)[O-])c2)CC1		inactive
C[S+](=O)([O-])c1ccc(C(=O)OCC(=O)N2CCNC(=O)C2)cc1[N+](=O)[O-]		inactive
CS(=O)(=O)c1ccc(-c2nc(C(=O)NC3C4CC5CC(C4)CC3C5)cs2)cc1[N+](=O)[O-] (stereo not given)	10.1 µM (active)	
CC(=O)c1cccc(NC(=O)C(C)OC(=O)c2ccc(S(C)(=O)=O)c([N+](=O)[O-])c2)c1 (stereo not given)	50.9 µM (active)	
CCN(CC)C(=O)COC(=O)c1ccc(S(C)(=O)=O)c([N+](=O)[O-])c1	41.3 µM (active)	
CC(C)CN1CCN(C(=O)COC(=O)c2ccc(S(C)(=O)=O)c([N+](=O)[O-])c2)CC1	42.4 µM (active)	
CS(=O)(=O)c1ccc(C(=O)OCC(=O)Nc2cc(C(F)(F)F)ccc2Cl)cc1[N+](=O)[O-]		inactive
CS(=O)(=O)c1ccc(C(=O)OCC(=O)N2CCc3ccccc32)cc1[N+](=O)[O-]	51.8 µM (active)	
Cc1nc(-c2ccc(S(C)(=O)=O)c([N+](=O)[O-])c2)sc1C(=O)NC1C2CC3CC(C2)CC1C3 (stereo not given)	4 µM (active)	
CC(OC(=O)c1ccc(S(C)(=O)=O)c([N+](=O)[O-])c1)C(=O)NC12CC3CC(CC(C3)C1)C2 (stereo not given)	2.1 µM (active)	
Cc1ccc(-c2csc(-c3ccc(S(C)(=O)=O)c([N+](=O)[O-])c3)n2)cc1	36.8 µM (active)	
CC(=O)c1cccc(NC(=O)COC(=O)c2ccc(S(C)(=O)=O)c([N+](=O)[O-])c2)c1		inactive
CCC(OC(=O)c1ccc(S(C)(=O)=O)c([N+](=O)[O-])c1)C(=O)NC1C2CC3CC(C2)CC1C3 (stereo not given)	1.1 µM (active)	
O=C(COC(=O)c1ccc(Cl)c([N+](=O)[O-])c1)NC1C2CC3CC(C2)CC1C3 (stereo not given)		inactive
CS(=O)(=O)c1ccc(C(=O)OCC(=O)N2CCC(c3ccccc3)CC2)cc1[N+](=O)[O-]	6.2 µM (active)	
Cc1ccc(F)cc1NC(=O)COC(=O)c1ccc(S(C)(=O)=O)c([N+](=O)[O-])c1		inactive

SMILES	Potency	outcome
CS(=O)(=O)c1ccc(C(=O)OCC(=O)N2CCN(c3ccccc3)CC2)cc1[N+](=O)[O-]	24.7 µM (active)	
O=C(COC(=O)c1cccc([N+](=O)[O-])c1)NC1C2CC3CC(C2)CC1C3 (stereo not given)		inactive
CS(=O)(=O)c1ccc(C(=O)NCC(=O)NC2C3CC4CC(C3)CC2C4)cc1[N+](=O)[O-] (stereo not given)	11.3 µM (active)	
CS(=O)(=O)c1ccc(C(=O)OCC(=O)NCC2CCCO2)cc1[N+](=O)[O-] (stereo not given)		inactive
CCN1CCN(C(=O)COC(=O)c2ccc(S(C)(=O)=O)c([N+](=O)[O-])c2)C(C)C1 (stereo not given)		inactive
O=C(COC(=O)c1ccc(C(F)(F)F)cc1)NC(=O)C1CCCCC1		inactive
CC(=O)Nc1cccc(C(=O)OCC(=O)NC(=O)C2CCCCC2)c1		inactive
CN(C(=O)COC(=O)c1ccc(S(C)(=O)=O)c([N+](=O)[O-])c1)c1ccccc1	1.6 µM (active)	
CS(=O)(=O)c1ccc(C(=O)OCC(=O)N2CCCCC2)cc1[N+](=O)[O-]	20.5 µM (active)	
C[S+](=O)([O-])c1ccc(C(=O)OCC(=O)NC2C3CC4CC(C3)CC2C4)cc1 (stereo not given)		inactive
CC1(C)C2CCC1(C)C(NC(=O)COC(=O)c1ccc(S(C)(=O)=O)c([N+](=O)[O-])c1)C2 (stereo not given)	4.3 µM (active)	
CC1CCN(C(=O)COC(=O)c2ccc(S(C)(=O)=O)c([N+](=O)[O-])c2)CC1	9.8 µM (active)	
O=C(COC(=O)c1ccc2ncsc2c1)NC(=O)C1CCCCC1		inactive
CS(=O)(=O)c1ccc(C(=O)OCC(=O)N2CCNc3ccccc32)cc1[N+](=O)[O-]	1.1 µM (active)	
N#Cc1ncc(C(=O)OCC(=O)NC2C3CC4CC(C3)CC2C4)cn1 (stereo not given)		inactive
CS(=O)(=O)c1ccc(C(=O)OCC(=O)N2CCOCC2)cc1[N+](=O)[O-]		inactive
CS(=O)(=O)c1ccc(C(=O)OC(C(=O)NC2C3CC4CC(C3)CC2C4)c2ccccc2)cc1[N+](=O)[O-] (stereo not given)	3.9 µM (active)	
O=C(COC(=O)c1cccc([N+](=O)[O-])c1Cl)NC1C2CC3CC(C2)CC1C3 (stereo not given)		inactive
CC(OC(=O)c1ccc(S(C)(=O)=O)c([N+](=O)[O-])c1)C(=O)NC1C2CC3CC(C2)CC1C3 (stereo not given)	1.4 µM (active)	
O=C(COC(=O)c1cc([N+](=O)[O-])ccc1F)NC1C2CC3CC(C2)CC1C3 (stereo not given)		inactive
